According to PubChem BioAssay AID1159580 (chemical genetic matrix, 2015):
Screen size: about 5,500 compounds; about 2,000 (36%) were called active. Not shown: some 18% with an inconclusive outcome. Cut-off read from the data, not from the text of the source: active = normalized growth mostly below about 0.91 (no sharp cut-off); inconclusive = no clear call, values can overlap the other calls; inactive = mostly above about 0.92. This is one part of the list.

Assay: chemical genetic growth profiling, strain panel (AID 1159580);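 note: tested at 20 µM; growth read once vehicle control cultures reached saturation at 30 °C; 1 = growth at the plate median or of vehicle wells; lower values mean less growth of the strain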
Conditions: S. cerevisiae deletion strains, growth OD

Measured: normalized growth

COc1ccc2c(c1)OCC(Cc1ccc(O)c(OC)c1)C2=O (stereo not given)
inactive: locus YAL021C, strain ccr4, active compounds read low 0.982 | locus YAL026C, strain drs2, active compounds read low 0.982 | locus YAL030W, strain snc1, active compounds read low 0.968 | locus YBL061C, strain skt5, active compounds read low 0.978 | locus YBR009C, strain hhf1, active compounds read low 0.972 | locus YBR023C, strain chs3, active compounds read low 0.97 | locus YBR171W, strain sec66, active compounds read low 0.969 | locus YBR231C, strain swc5, active compounds read low 0.971 | locus YBR279W, strain paf1, active compounds read low 0.982 | locus YCL011C, strain gbp2, active compounds read low 0.953 | locus YCL016C, strain dcc1, active compounds read low 0.97 | locus YCL061C, strain MRC1, active compounds read low 0.971 | locus YCL069W, strain vba3, active compounds read low 0.979 | locus YCR088W, strain abp1, active compounds read low 0.965 | locus YDL005C, strain med2, active compounds read low 0.965 | locus YDL040C, strain nat1, active compounds read low 0.972 | locus YDR001C, strain nth1, active compounds read low 0.967 | locus YDR069C, strain doa4, active compounds read low 0.963 | locus YDR137W, strain rgp1, active compounds read low 0.922 | locus YDR159W, strain sac3, active compounds read low 0.957 | locus YDR195W, strain ref2 0.958 | locus YDR297W, strain sur2, active compounds read low 0.98 | locus YDR334W, strain swr1, active compounds read low 0.949 | locus YDR335W, strain msn5, active compounds read low 0.985 | locus YDR392W, strain spt3, active compounds read low 0.882 | locus YEL003W, strain gim4, active compounds read low 0.98 | locus YEL037C, strain rad23, active compounds read low 0.97 | locus YEL061C, strain CIN8 (second series), active compounds read low 0.977 | locus YER015W, strain faa2, active compounds read low 0.974 | locus YER016W, strain bim1, active compounds read low 0.969 | locus YER111C, strain swi4, active compounds read low 0.999 | locus YER155C, strain BEM2 (second series), active compounds read low 0.974 | locus YFR010W, strain ubp6, active compounds read low 0.949 | locus YGL167C, strain pmr1, active compounds read low 0.974 | locus YGL173C, strain kem1, active compounds read low 0.973 | locus YGL227W, strain vid30, active compounds read low 0.979 | locus YGL240W, strain doc1, active compounds read low 0.96 | locus YGL253W, strain hxk2, active compounds read low 0.974 | locus YHR013C, strain ard1, active compounds read low 1 | locus YHR027C, strain rpn1, active compounds read low 0.963 | locus YHR030C, strain SLT2, active compounds read low 1.03 | locus YHR079C, strain IRE1, active compounds read low 1.03 | locus YHR142W, strain chs7, active compounds read low 0.943 | locus YJL092W, strain hpr5, active compounds read low 0.932 | locus YJL095W, strain BCK1 (second series), active compounds read low 0.98 | locus YJL095W, strain BCK1, active compounds read low 1.05 | locus YJL115W, strain asf1, active compounds read low 0.951 | locus YJL129C, strain trk1, active compounds read low 0.943 | locus YJL154C, strain vps35, active compounds read low 0.973 | locus YJL164C, strain tpk1, active compounds read low 0.968 | locus YJL166W, strain qcr8, active compounds read low 0.991 | locus YJL187C, strain SWE1, active compounds read low 0.998 | locus YJR066W, strain TOR1, active compounds read low 0.966 | locus YKL160W, strain elf1, active compounds read low 0.985 | locus YKR026C, strain gcn3, active compounds read low 0.967 | locus YKR091W, strain srl3, active compounds read low 0.965 | locus YLL001W, strain dnm1, active compounds read low 0.954 | locus YLL026W, active compounds read low 0.975 | locus YLL041C, strain sdh2, active compounds read low 0.966 | locus YLR027C, strain aat2, active compounds read low 0.964 | locus YLR113W, strain HOG1, active compounds read low 0.979 | locus YLR221C, strain rsa3, active compounds read low 0.982 | locus YLR258W, strain gsy2, active compounds read low 0.961 | locus YLR262C, strain YPT6 (second series), active compounds read low 0.949 | locus YLR320W, strain mms22, active compounds read low 0.983 | locus YLR342W, strain FKS1, active compounds read low 0.979 | locus YLR357W, strain rsc2, active compounds read low 0.965 | locus YLR370C, strain arc18, active compounds read low 0.948 | locus YLR384C, strain iki3, active compounds read low 0.981 | locus YML120C, strain ndi1, active compounds read low 0.971 | locus YMR058W, strain fet3, active compounds read low 0.964 | locus YMR125W, strain sto1, active compounds read low 0.948 | locus YMR129W, active compounds read low 0.974 | locus YMR205C, strain PFK2, active compounds read low 0.974 | locus YMR231W, strain pep5, active compounds read low 0.99 | locus YNL071W, strain lat1, active compounds read low 0.986 | locus YNL183C, strain NPR1, active compounds read low 0.964 | locus YNL209W, strain ssb2, active compounds read low 0.988 | locus YNL248C, strain rpa49, active compounds read low 0.971 | locus YNL322C, strain KRE1 (second series), active compounds read low 0.977 | locus YNR049C, strain mso1, active compounds read low 0.965 | locus YOR001W, strain rrp6, active compounds read low 0.982 | locus YOR070C, strain gyp1, active compounds read low 0.993 | locus YOR080W, strain dia2, active compounds read low 0.97 | locus YOR083W, strain WHI5, active compounds read low 0.971 | locus YOR106W, strain vam3, active compounds read low 0.952 | locus YOR231W, strain MKK1, active compounds read low 1.06 | locus YOR265W, strain rbl2, active compounds read low 0.975 | locus YOR270C, strain vph1, active compounds read low 0.951 | locus YOR290C, strain snf2, active compounds read low 0.965 | locus YPL051W, strain arl3, active compounds read low 0.983 | locus YPL078C, strain atp4, active compounds read low 0.978 | locus YPL106C, strain sse1, active compounds read low 0.914 | locus YPL240C, strain hsp82, active compounds read low 0.957 | locus YPL256C, strain CLN2, active compounds read low 1.03
